Measured values as given in article PMC4552634, “A New Set of Chemical Starting Points with Plasmodium falciparum Transmission-Blocking Potential for Antimalarial Drug Discovery” (PLoS ONE, 2015).
Like-named read-outs stand apart in the source and are kept apart here. Screen size: about 13,000 compounds; about 3,200 (25%) showed an effect of 50% or more. The list shows a part of the results.

Tested on: P. falciparum stage V gametocytes
Set-up: BacTiter-Glo ATP luminescence viability of purified stage V gametocytes in 384-well plates, per cent inhibition versus DMSO
Details: 48 h, 5 µM, inhibitor

| Structure (SMILES) | % Inhibition [%] | % Inhibition (% Inhibition) [%] |
| --- | --- | --- |
| CC(C)CNC(=O)c1cncc(-c2ccc(CNCCCc3ccccc3)cc2)c1 [TCMDC-134247] | -10.62 | – |
| CCOc1cc(Br)c(C(C)NC(=O)c2ccccc2)cc1OCC (stereo not drawn) [TCMDC-123743] | 65.54 | – |
| COc1ccc(CN2CCC(CNCc3cccc(-c4ccccc4)c3)CC2)cc1 [TCMDC-141349] | 97.96 | – |
| C/C(=C\C(=O)NC1CC1)c1ccccc1OCc1ccccc1 [TCMDC-137859] | -0.1612 | – |
| COc1ccccc1-n1c(SCC(=O)Nc2ccccc2F)nc2cccnc21 [TCMDC-123647] | 7.521 | – |
| COc1ccc2nccc([C@@H](O)CN3CCC(NC(=O)/C=C/c4ccc(F)c5ccccc45)CC3)c2c1 [TCMDC-141105] | -9.775 | – |
| COc1ccc(-c2ccccc2CNc2nc(NCCc3ccc(O)cc3)nc(N3CCNCC3)n2)cc1 [TCMDC-133785] | 16.29 | – |
| CCCC(CCC)n1ccc2c3c(N)nc(N)nc3ccc21 [TCMDC-137949] | 60.59 | – |
| CC(C)CCCC(C)NC[C@@H](O)[C@H](Cc1ccccc1)NC(=O)c1cc(N2CCCC2=O)cc(N(c2ccccc2)S(C)(=O)=O)c1 (stereo partly drawn) [TCMDC-138851] | 82.88 | – |
| CCCc1ccc(C2CCN(CCCCNC(=O)c3ccc(NC(=O)c4ccc(Cl)cc4)cc3)CC2)cc1 [TCMDC-138358] | 87.46 | – |
| COc1cccc(NC(=O)Nc2ccc(C)c(-c3ccc(C(=O)Nc4ccncc4)cc3)c2)c1 [TCMDC-133704] | -18.6 | – |
| O=C(CC1SC(N2N=C(c3cccs3)CC2c2ccccc2)=NC1=O)Nc1ccccc1F (stereo not drawn) [TCMDC-124761] | 0.7985 | – |
| CCc1cn2c3c(cc(C(=O)N[C@@H](Cc4ccccc4)[C@H](O)CN[C@@H](C)CC)cc13)N(C)S(=O)(=O)CC2 [TCMDC-135801] | 46.03 | – |
| CCOc1cccc(C(=O)Nc2nonc2-c2ccc(OC)c(OC)c2)c1 [TCMDC-125179] | 47.83 | – |
| Cc1ccc(C)c(S(=O)(=O)NCC2CCN(Cc3ccc(O)cc3)CC2)c1 [TCMDC-141802] | 45.59 | – |
| Cc1cccc2nc(-c3cccc(-c4cccc(C(=O)NCCN5CCCC5)c4)c3)[nH]c12 [TCMDC-132323] | 21.11 | – |
| Cn1cncc1C(=O)Nc1ccc(-c2cccc(-c3nc4ccc(F)cc4[nH]3)c2)cc1 [TCMDC-137056] | 28.45 | – |
| CCN(CC)CCCN(C(=O)Nc1ccc(C#N)cc1)c1nc(-c2ccc(F)cc2)cs1 [TCMDC-136664] | -0.5138 | – |
| CC(C)c1ccc(N(CC(=O)N/N=C/c2ccc(C(F)(F)F)cc2)S(=O)(=O)c2ccc(C(F)(F)F)cc2)cc1 [TCMDC-135354] | 13.17 | – |
| COc1ccc(-c2cc(C(=O)Nc3ccc4nc(-c5ccccc5)[nH]c4c3)[nH]n2)cc1 [TCMDC-134399] | -1.351 | – |
| COc1ccc(CN2CCCN(Cc3ccc(C(=O)Nc4ccc(Cl)cc4)cc3)CC2)cc1 [TCMDC-136409] | 0.3374 | – |
| CS(=O)(=O)c1ccc(CNCc2cccc(-c3cccc(-c4nc5cc(C(F)(F)F)ccc5[nH]4)c3)c2)cc1.O=C(O)C(F)(F)F [TCMDC-132899] | -4.854 | – |
| CCCN(CCCN(CCCN(CCC)C(C)C)c1cc(C)nc(Nc2ccc(Cl)cc2)n1)C(C)C [TCMDC-138003] | 44.69 | – |
| Cc1cccc2nc(-c3ccc(-c4ccc(CN5CCN(c6cnccn6)CC5)cc4)s3)[nH]c12.O=C(O)C(F)(F)F [TCMDC-133900] | 28.24 | – |

| Structure (SMILES) | % Inhibition [%] | % Inhibition (% Inhibition) [%] |
| --- | --- | --- |
| COc1ccc(/C=C/C(=O)N2CCc3cc4nccc(N5CCN6CCC[C@H]6C5)c4cc32)cc1 [TCMDC-140046] | -29.41 | – |
| CCCCCN1CCCC(NS(=O)(=O)c2cccc(C(=O)Nc3cccc(C(F)(F)F)c3)c2)C1 (stereo not drawn) [TCMDC-132768] | 75.62 | – |
| N#Cc1cc(C(=O)c2cc(Br)ccc2O)cn(-c2cc(Cl)cc(Cl)c2)c1=O [TCMDC-125187] | -21.05 | – |
| CCCc1cc(Cc2cnc(N)nc2N)cc(OC)c1OC [TCMDC-137647] | 0.312 | – |
| FC(F)(F)c1ccc(COc2cc(Cl)ccc2Cn2ccnc2)cc1 [TCMDC-137640] | -9.557 | – |
| O=C(O[C@@H]1CN[C@H](C#Cc2cc3ncnc(Nc4ccc5c(cnn5Cc5cccc(F)c5)c4)c3s2)C1)N1CCCC1 [TCMDC-135355] | -4.612 | – |
| CNCCNCc1ccc(-c2ccc(-c3nc4ccc(C(F)(F)F)cc4[nH]3)cc2)cc1 [TCMDC-132833] | 32.25 | – |
| CN(CCCNCc1cccc2ccccc12)CCCNCc1cccc2ccccc12 [TCMDC-137905] | 108.9 | – |
| O=C(NCc1ccccn1)C(c1cc2ccccc2o1)N1CCN(C(c2ccccc2)c2ccccc2)CC1 (stereo not drawn) [TCMDC-141024] | 9.637 | – |
| CN(C)c1ccnc2ccc(NC(=O)Nc3ccnc4ccccc34)cc12 [TCMDC-139749] | 70.09 | – |
| CCCCN1C(=O)C2CC(=O)CC(C3CCCCC3)C2C1=O (stereo not drawn) [TCMDC-139128] | 18.42 | – |
| CCN(CC)CCCC(C)Nc1c2ccccc2nc2ccc3ccccc3c12 (stereo not drawn) [TCMDC-137518] | 45.6 | – |
| Clc1ccccc1OCc1ccccn1 [TCMDC-125865] | -0.5645 | – |
| Cc1cc(Cc2ccc(S(=O)(=O)c3cc4c(cc3O)CCN(C)CC4)cc2)ccc1Cl [TCMDC-135485] | 17.27 | – |
| Nc1nc(N)c2cc(Cc3ccccc3Cl)cnc2n1 [TCMDC-137918] | -87.91 | – |
| c1cc(CNCCN2CCNCC2)cc(-c2ccc(-c3nc4ccccc4[nH]3)cc2)c1 [TCMDC-132861] | 85.05 | – |
| CNCCCCCCc1ccc(CC(C)NCC(O)c2cccc(Cl)c2)cc1 (stereo not drawn) [TCMDC-131495] | 95.63 | – |
| CCC(O)(C#Cc1c(C)nc(N)nc1N)CC [TCMDC-137329] | 41.32 | – |
| CC(Oc1ccc(Cl)cc1)C(=O)Nc1cc(C(F)(F)F)ccc1N1CCOCC1 (stereo not drawn) [TCMDC-125311] | 3.686 | – |
| NC(=O)C1CCN(Cc2ccc(-c3ccc(-c4nc5cc(C(F)(F)F)ccc5[nH]4)cc3)cc2)CC1.O=C(O)C(F)(F)F [TCMDC-132692] | -81.89 | – |
| CC/N=C(/NCCCCCCN/C(=N/CC)NCc1ccccc1)NCc1ccccc1 [TCMDC-137726] | -33.37 | – |
| O=C(Nc1ccc2c(c1)CCC2)c1cccc(N2CCN(c3ccncc3)CC2)c1 [TCMDC-135125] | 2.245 | – |
| Oc1c(Cl)cc(-c2ccccc2)cc1CNC1CCCCC1 [TCMDC-137170] | -21.36 | – |
| N#Cc1ccc2c(c1)CN(CC[C@H]1CC[C@H](NC(=O)/C=C/c3c[nH]c4ccccc34)CC1)CC2 [TCMDC-139133] | – | 11.83 |

| Structure (SMILES) | % Inhibition [%] | % Inhibition (% Inhibition) [%] |
| --- | --- | --- |
| Cc1cccc(OCCCCON2C(N)=NC(N)=NC2(C)C)c1C [TCMDC-131662] | 9.727 | – |
| CS(=O)(=O)c1ccc(CNCc2ccc(-c3ccc(-c4nc5cc(C(F)(F)F)ccc5[nH]4)s3)cc2)cc1.O=C(O)C(F)(F)F [TCMDC-132906] | -5.935 | – |
| O=C(NCCCCCN1CCC(c2c[nH]c3ccccc23)CC1)Nc1ccc(Cl)cc1Cl [TCMDC-139166] | -62.24 | – |
| COc1ccc(CNC(=O)c2cnc3c(O)cccc3c2Nc2cccc(NC(=O)c3ccc(Cl)c([N+](=O)[O-])c3)c2)cc1.O=C(O)C(F)(F)F [TCMDC-139609] | 35.62 | – |
| Clc1nc(Cl)c2c(ccn2Cc2ccccc2)n1 [TCMDC-137801] | 10.13 | – |
| CN(C)CCCNc1ncnc2c1[nH]c1ccc(F)cc12 [TCMDC-125598] | -5.367 | – |
| CCOC(=O)c1[nH]c(-c2ccccc2)nc1-n1nc(C)cc1C [TCMDC-131622] | -5.185 | – |
| O=C(/C=C/c1ccc(Cl)c(Cl)c1)N1CCC(CCN2CCC(c3c[nH]c4ccncc34)CC2)CC1 [TCMDC-140075] | 91.37 | – |
| CN1CCC=C(C(=O)NCC(C)(C)c2nc(-c3ccc(Cl)c(O)c3)c(-c3ccncc3)[nH]2)C1 [TCMDC-140700] | -7.132 | – |
| O=C(Nc1ccc(N2CCCCC2)c(Cl)c1)c1ccco1 [TCMDC-124392] | 30.55 | – |
| CN(C(=O)Nc1ccc(F)cc1)C1CCN(CCCCCNC(=O)/C=C/c2ccc(Cl)c(Cl)c2)CC1 [TCMDC-139492] | -6.373 | – |
| O=C(NCc1cccc(C(F)(F)F)c1)[C@@H]1CCCN1C(=O)c1ccc(O)c(-c2ccc(Cl)c(Cl)c2)c1 [TCMDC-140832] | 33.81 | – |
| Cc1cc(=O)c(-c2ccc(OCCSc3ccc(C(F)(F)F)cn3)cc2)c(C)[nH]1 [TCMDC-135289] | 67.89 | – |
| COc1c(C2CCN(CCCCNC(=O)c3ccc(-c4ccc(Cl)cc4)c(OCCN(C)C)c3)CC2)ccc2c1CCCC2 [TCMDC-134371] | 101.9 | – |
| c1ccc(CCNc2nc(NCC(c3ccccc3)c3ccccc3)c3[nH]cnc3n2)cc1 [TCMDC-131858] | -2.796 | – |
| COCCNCc1cccc(-c2cc3nccc(Nc4ccc(Oc5ccccc5)cc4)c3cc2Cl)c1 [TCMDC-138461] | 14.84 | – |
| CC(C)CNCc1cccc(-c2cccc(CN(C(=O)NC3CCCCC3)C3CCN(Cc4ccccc4)CC3)c2)c1 [TCMDC-140627] | 95.46 | – |
| COc1ccc(NC(=O)c2ccc(-c3nc(-c4ccc(Cl)cc4)cs3)cc2)cc1N1CCN(C)CC1 [TCMDC-138685] | 18.54 | – |
| CO/C(=C\C=C\c1cc2cc(Cl)c(Cl)cc2[nH]1)C(=O)NCCCN1CCN(c2cccc(CCCO)c2)CC1 [TCMDC-139412] | 14.82 | – |
| CCCC1N=C(N)N=C(N)N1c1ccc(Cl)cc1 (stereo not drawn) [TCMDC-131296] | -9.139 | – |
| O=C(Cc1ccc(NC(=O)c2ccc(O)c(-c3ccc(Cl)c(Cl)c3)c2)cc1)NCCN1CCCCC1 [TCMDC-140861] | -19.27 | – |
| CCCN(CCC)CCOc1ccc(C(O)(C#CC(O)(c2ccc(OCCN(CCC)CCC)cc2)c2cccc(Cl)c2)c2cccc(Cl)c2)cc1 (stereo not drawn) [TCMDC-137200] | 105.4 | – |
| O=c1c2ccccc2nc(/C=C/c2ccc([N+](=O)[O-])cc2)n1-c1ccccn1 [TCMDC-125664] | 33.94 | – |
| CC1CCN(c2nc(C(=O)NCCc3ccc(Cl)c(Cl)c3)c(C(C)C)s2)CC1 [TCMDC-134836] | 1.732 | – |
